PubChem BioAssay (NCI)
About 79,000 compounds went through this panel and 15% of them were active in at least one assay; those are over-represented in the sample as a whole. A number with no mark means an inactive call. Calls of active or inactive are those of the source. Rule as the data show it: active = growth inhibition above about 70%; inactive = the rest.

Assay: NCI Yeast Anticancer Drug Screen. Data for the sgs1 mgt1 strain (AID 161);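 also: 0% = growth of cultures given vehicle only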
Settings: S. cerevisiae sgs1 mgt1 strain, at 50.0 µM, hits give high values
Protocol: Growth inhibition of yeast strains with defined genetic alterations is measured as a screen for potential anti-cancer activity. Selected strains with alterations in DNA damage repair or cell cycle control were exposed to compounds and growth inhibition was measured relative to vehicle treated controls. The strain used in this assay is sgs1 mgt1

Compound	growth inhibition
CCc1cccc(C)c1NC(=O)C(=O)CC(=O)CCCO	27.6%
N=c1oc2cc(O)ccc2cc1C(=O)NCc1ccccc1	-2.9%
C/C=C/C=N/SC(c1ccccc1)(c1ccccc1)c1ccccc1	-5.05%
Cc1c(-c2nc3ccccc3[nH]2)c(=O)n(-c2ccccc2)n1C	-24.1%
CC/C(=C\c1ccccc1OC)c1ccncc1	30.4%
COC(=O)/C(=C/c1ccc(OC)cc1)C(C(=O)O)=C1CCCCC1	7.35%
CC(=O)NNc1nc(C)c(C(=O)/C=C/c2ccc(Cl)cc2)s1	21.7%
O=C(O)CS(=O)(=O)Cc1ccccc1	-9.25%
CC1CCCCC12OCCO2 (stereo not given)	3.3%
CC(C)N(C(=O)c1ncccc1C(=O)c1ccccn1)C(C)C	-4.75%
c1ccc2c(c1)CCC(C1=NC3CCCCC3N1)=N2 (stereo not given)	1.1%
CC(=O)C1CCCC(=O)/C=C/C(=O)O1 (stereo not given)	-7%
Cc1nc(N(C)C)oc(=O)c1Cc1ccccc1	17.4%
COc1cc2c3c4c1OCc1c5c(cc(c1-4)CC3[N+](C)(C)CC2)OCO5 (stereo not given)	8.7%
O=COCCCCCc1ccccc1	-2.55%
CCCCCCCCCCCC(=O)NC(=S)Nc1ccc(C)c(C)c1	54.6%
COC1=CC(=O)c2ccc3ccccc3c2C1=O	89.4% (active)
O=C(O)C(O)c1ccc(Cl)c(Cl)c1 (stereo not given)	7.2%
CCOCCOC(=O)c1ccc(C(N)=NC)cc1	5.2%
COc1ccc(CNc2nc3ccccc3nc2C(=O)O)cc1OC	4.4%

Compound	growth inhibition
O=c1c(-c2ccccc2)nc2ccccc2n1CC1CCCN2CCCC[C@H]12 (stereo not given in full)	18.3%
Cc1c(Cl)cc(C(C)(C)C)c(O)c1Cc1c(C)c(Cl)cc(C(C)(C)C)c1O	-46.6%
COC(C)(C)C(Br)C(=O)OCC(=O)c1ccc(Br)cc1 (stereo not given)	11%
COc1ccc(N2C(=O)CC(c3c[nH]c4ccccc34)C2=O)cc1 (stereo not given)	1.05%
c1ccc(-c2cc(-c3ccccc3)nc(-c3ccccc3)c2)cc1	10.1%
CCc1ccc(N=Nc2c(F)c(F)c(N)c(F)c2F)cc1	2.4%
O/N=C(/CN1CCOCC1)c1ccccc1	-0.25%
O=C(O)c1c(O)cc(=O)oc1-c1ccccc1Cl	-17.4%
CN(C)c1ccc(C2(c3ccc(N(C)C)cc3)NNC(=O)c3cc(N(C)C)ccc32)cc1	13.2%
N#Cc1c(-c2ccco2)cc(-c2ccccc2)[nH]c1=O	18.1%
CCN1CCCN(CC)C1=O	-4.4%
C[N+](C)(C)CC(=O)c1ccc[nH]1	14.9%
CC1=C(O)C(=O)C2C(=O)C1C1Cc3ccccc3C21 (stereo not given)	-24.6%
COC(=O)c1cc2c(cc1CC1Cc3cc4c(cc3C1=O)CCC4)CCC2 (stereo not given)	-10.4%
N#CCCN(CCC#N)c1ccc(/C=C2\N=C(c3cc([N+](=O)[O-])ccc3Cl)N(S(=O)(=O)c3ccccc3)C2=O)cc1	3.5%
CC(C)OP(=O)(O)CCl	-24.4%
COC(=O)c1cc2c(cc1N=Cc1ccccc1Cl)OCO2	12.1%
Cc1ccc(C(=O)N/N=C/c2c(O)ccc3ccccc23)cc1	9.95%
COC(=O)C1CCC(=O)C(Sc2ccccc2)C1 (stereo not given)	18.4%
Nc1ccc(C(=O)O)cc1O	13.9%
